In the supplement of paper PMC11732987, “Enantioselective OTUD7B fragment discovery through chemoproteomics screening and high-throughput optimisation” (Communications Chemistry, 2025):

Legend:
Test in all cases: log2 ratio of Biotin-Ahx-Ub-VS probe labelling (fragment/DMSO); higher = less target engagement (more negative = stronger competition), active = hit call of the paper (q ≤ 0.05, log2 ratio ≤ -1)
Conditions in all cases: compound concentration: 200 uM; treatment time: 3 h
USP34 = USP34 (UniProt Q70CQ2)
USP34, sequence (Q70CQ2 whole entry, the tested form may be a part): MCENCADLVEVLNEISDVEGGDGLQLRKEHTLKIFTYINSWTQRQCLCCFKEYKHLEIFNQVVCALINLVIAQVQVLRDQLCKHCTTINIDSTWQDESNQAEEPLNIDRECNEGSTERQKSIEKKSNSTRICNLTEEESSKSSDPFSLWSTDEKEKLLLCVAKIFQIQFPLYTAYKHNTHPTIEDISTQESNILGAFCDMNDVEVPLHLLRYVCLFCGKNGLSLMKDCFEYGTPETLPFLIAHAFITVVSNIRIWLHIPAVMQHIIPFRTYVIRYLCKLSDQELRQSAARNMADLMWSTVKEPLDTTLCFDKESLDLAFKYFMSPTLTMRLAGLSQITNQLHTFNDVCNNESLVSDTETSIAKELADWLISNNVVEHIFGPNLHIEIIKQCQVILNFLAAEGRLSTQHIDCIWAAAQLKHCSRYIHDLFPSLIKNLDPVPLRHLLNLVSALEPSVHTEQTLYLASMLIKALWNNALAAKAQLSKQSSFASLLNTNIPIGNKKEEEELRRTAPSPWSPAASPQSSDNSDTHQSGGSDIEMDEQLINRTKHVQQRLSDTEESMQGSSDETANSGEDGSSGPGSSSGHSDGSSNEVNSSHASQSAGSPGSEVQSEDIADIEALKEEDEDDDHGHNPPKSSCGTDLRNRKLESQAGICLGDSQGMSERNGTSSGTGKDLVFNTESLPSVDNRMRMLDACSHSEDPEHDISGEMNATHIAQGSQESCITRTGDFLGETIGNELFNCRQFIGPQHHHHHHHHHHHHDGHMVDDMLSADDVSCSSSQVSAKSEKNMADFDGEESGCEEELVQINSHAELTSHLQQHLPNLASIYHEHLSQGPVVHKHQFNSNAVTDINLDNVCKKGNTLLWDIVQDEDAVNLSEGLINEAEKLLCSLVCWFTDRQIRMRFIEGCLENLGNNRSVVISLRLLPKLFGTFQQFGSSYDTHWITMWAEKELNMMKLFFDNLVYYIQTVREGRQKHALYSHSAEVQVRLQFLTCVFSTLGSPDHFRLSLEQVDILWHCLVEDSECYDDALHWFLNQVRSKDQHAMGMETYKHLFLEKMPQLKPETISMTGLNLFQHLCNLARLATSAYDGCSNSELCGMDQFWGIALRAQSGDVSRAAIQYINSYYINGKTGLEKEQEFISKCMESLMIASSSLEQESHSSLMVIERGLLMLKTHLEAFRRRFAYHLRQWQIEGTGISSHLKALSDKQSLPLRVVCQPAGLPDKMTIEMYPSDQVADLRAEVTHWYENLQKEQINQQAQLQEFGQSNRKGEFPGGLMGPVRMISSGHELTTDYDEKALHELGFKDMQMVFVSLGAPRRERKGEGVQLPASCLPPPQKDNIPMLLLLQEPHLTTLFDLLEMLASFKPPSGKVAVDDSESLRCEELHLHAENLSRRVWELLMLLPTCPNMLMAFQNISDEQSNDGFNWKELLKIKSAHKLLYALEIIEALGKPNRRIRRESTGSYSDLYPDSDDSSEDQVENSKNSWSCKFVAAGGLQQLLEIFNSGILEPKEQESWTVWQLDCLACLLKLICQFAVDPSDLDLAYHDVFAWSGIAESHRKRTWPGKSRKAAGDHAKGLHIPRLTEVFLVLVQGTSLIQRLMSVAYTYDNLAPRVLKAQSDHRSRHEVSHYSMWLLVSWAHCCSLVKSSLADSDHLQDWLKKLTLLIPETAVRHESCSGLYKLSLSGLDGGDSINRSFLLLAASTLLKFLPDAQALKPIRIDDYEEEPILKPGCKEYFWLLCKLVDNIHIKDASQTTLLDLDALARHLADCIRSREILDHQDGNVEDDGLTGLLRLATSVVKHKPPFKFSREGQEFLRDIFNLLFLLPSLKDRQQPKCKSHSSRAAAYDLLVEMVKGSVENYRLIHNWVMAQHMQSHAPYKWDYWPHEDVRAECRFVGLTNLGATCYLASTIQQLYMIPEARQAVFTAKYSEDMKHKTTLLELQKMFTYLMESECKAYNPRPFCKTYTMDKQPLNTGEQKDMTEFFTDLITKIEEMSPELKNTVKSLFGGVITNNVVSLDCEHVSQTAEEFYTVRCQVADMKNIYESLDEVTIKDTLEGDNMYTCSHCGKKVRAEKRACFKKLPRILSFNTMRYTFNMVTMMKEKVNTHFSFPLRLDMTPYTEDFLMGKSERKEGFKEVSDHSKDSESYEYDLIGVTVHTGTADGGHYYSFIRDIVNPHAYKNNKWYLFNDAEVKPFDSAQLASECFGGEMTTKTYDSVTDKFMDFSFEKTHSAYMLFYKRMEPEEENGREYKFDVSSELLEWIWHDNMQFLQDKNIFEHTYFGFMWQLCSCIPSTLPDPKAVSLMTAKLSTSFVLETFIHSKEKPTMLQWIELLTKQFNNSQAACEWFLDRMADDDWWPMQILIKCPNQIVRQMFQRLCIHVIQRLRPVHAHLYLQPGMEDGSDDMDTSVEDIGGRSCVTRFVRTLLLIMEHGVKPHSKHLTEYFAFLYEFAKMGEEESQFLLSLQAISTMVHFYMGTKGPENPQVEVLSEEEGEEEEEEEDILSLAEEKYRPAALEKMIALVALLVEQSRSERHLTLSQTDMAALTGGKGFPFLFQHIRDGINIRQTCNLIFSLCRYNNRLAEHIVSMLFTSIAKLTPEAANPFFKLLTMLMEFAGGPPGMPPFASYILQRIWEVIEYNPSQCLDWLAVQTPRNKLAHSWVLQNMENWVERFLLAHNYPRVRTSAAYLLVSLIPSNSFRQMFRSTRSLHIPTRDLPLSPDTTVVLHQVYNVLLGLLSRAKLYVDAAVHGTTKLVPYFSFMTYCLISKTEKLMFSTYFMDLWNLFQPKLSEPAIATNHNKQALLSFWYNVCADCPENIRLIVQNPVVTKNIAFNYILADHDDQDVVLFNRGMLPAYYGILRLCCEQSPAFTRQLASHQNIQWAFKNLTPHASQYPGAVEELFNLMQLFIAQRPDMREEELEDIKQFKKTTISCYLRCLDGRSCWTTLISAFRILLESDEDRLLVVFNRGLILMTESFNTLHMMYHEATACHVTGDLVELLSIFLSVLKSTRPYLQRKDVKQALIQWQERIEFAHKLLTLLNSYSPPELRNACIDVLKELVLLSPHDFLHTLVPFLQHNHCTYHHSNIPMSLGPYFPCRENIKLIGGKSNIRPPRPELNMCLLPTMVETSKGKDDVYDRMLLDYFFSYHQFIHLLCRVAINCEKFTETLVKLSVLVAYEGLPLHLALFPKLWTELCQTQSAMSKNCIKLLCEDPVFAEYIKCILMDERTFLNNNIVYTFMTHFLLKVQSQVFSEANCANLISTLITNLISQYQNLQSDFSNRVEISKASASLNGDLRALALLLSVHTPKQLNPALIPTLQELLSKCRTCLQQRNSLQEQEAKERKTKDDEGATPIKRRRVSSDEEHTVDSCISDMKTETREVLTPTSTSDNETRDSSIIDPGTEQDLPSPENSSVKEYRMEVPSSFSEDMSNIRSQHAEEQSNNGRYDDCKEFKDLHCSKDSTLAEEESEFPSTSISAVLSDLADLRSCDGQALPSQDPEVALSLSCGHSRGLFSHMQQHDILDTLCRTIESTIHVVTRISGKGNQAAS
Procedure, shortened: (§1)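 Labelled DUBs from HEK293T lysate were NeutrAvidin-enriched, digested with LysC and trypsin, and run by diaPASEF LC-MS/MS. Before that, each 495 µg sample in Tris/CHAPS/IGEPAL buffer with protease inhibitors was treated in triplicate with fragment at 200 µM or vehicle for 3 h, then with Biotin-Ahx-Ub-VS at 0.5 µM final for 1 h. Values are average log2 ratios of fragment over vehicle by unpaired t-test, based on global-median-normalised Spectronaut label-free quantities from proteins with ≥2 unique peptides.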

USP36 = molecular target: T1, USP36 (UniProt Q9P275)
T1 sequence (whole entry): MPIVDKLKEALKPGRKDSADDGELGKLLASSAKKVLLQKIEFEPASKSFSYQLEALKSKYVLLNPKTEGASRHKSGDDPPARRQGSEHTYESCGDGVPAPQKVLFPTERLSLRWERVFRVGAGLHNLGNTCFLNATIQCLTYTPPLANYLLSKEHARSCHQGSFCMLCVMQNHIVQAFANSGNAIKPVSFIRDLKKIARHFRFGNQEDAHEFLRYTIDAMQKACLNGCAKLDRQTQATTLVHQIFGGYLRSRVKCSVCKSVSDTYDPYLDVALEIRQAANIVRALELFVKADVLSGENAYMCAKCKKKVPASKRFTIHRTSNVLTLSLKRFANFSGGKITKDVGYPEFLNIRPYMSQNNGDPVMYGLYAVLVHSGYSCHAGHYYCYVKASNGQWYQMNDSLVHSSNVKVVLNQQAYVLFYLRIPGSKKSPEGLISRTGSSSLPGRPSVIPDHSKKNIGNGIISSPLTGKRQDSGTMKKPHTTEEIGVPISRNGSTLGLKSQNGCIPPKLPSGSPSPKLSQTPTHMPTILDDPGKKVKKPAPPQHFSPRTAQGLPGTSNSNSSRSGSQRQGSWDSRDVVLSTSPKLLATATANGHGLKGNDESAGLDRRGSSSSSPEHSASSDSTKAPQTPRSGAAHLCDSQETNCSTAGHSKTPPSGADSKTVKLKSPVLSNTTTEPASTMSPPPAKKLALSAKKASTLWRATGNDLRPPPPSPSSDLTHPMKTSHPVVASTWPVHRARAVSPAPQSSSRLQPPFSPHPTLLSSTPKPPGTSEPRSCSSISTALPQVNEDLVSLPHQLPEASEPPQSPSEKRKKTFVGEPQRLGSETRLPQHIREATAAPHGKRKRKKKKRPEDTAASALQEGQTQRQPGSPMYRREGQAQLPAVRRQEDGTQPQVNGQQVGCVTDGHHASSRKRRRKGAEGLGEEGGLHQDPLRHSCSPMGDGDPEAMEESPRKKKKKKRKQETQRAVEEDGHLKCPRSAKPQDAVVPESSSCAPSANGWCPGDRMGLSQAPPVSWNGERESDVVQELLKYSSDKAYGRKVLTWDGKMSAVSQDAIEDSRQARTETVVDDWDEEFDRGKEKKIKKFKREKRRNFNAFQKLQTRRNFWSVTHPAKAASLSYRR
Procedure, shortened: as §1

USP38 = molecular target: T2, USP38 (UniProt Q8NB14)
T2 sequence (whole entry): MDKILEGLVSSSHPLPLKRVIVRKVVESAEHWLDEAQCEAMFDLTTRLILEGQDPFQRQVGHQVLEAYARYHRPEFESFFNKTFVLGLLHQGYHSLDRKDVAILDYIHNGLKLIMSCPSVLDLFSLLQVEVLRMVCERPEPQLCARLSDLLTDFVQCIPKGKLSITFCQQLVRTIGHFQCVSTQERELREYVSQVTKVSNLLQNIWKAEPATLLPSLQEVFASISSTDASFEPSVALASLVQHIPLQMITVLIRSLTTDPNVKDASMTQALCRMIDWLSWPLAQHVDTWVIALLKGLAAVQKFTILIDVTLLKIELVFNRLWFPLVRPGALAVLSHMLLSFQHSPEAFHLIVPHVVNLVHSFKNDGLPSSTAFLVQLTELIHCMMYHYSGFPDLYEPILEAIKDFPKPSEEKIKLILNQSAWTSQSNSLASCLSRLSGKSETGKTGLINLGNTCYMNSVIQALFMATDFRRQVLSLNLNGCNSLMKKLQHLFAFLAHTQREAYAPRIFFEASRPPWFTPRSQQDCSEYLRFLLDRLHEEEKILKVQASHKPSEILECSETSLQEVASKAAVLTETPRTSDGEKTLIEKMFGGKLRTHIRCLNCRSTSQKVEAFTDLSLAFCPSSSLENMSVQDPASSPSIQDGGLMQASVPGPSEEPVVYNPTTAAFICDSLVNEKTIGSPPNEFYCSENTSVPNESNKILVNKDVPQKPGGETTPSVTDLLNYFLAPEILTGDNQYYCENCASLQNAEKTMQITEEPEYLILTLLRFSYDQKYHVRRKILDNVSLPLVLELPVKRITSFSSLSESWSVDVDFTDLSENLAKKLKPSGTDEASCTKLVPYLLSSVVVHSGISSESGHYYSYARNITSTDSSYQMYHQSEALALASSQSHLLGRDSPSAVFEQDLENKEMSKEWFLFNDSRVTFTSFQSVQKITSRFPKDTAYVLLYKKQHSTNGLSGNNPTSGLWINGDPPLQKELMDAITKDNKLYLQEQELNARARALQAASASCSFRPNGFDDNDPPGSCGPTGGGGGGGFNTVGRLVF
Procedure, shortened: as §1

USP39 = molecular target: T3, USP39 (UniProt Q53GS9)
T3 sequence (whole entry): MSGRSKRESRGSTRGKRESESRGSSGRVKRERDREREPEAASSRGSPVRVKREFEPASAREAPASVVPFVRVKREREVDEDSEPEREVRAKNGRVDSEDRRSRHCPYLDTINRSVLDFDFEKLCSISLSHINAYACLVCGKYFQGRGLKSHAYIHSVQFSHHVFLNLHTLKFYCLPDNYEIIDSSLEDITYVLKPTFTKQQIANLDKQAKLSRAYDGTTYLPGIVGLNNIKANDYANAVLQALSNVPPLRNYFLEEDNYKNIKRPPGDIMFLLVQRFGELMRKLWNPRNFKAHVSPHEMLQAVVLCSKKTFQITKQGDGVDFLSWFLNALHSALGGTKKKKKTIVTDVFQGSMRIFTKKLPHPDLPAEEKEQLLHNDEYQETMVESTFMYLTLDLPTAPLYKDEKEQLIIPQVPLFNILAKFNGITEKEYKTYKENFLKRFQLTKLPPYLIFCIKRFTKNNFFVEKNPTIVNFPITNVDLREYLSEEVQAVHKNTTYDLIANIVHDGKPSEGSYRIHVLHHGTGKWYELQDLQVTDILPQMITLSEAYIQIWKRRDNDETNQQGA
Procedure, shortened: as §1

USP4 = molecular target: T4, USP4 (UniProt Q13107)
T4 sequence (whole entry): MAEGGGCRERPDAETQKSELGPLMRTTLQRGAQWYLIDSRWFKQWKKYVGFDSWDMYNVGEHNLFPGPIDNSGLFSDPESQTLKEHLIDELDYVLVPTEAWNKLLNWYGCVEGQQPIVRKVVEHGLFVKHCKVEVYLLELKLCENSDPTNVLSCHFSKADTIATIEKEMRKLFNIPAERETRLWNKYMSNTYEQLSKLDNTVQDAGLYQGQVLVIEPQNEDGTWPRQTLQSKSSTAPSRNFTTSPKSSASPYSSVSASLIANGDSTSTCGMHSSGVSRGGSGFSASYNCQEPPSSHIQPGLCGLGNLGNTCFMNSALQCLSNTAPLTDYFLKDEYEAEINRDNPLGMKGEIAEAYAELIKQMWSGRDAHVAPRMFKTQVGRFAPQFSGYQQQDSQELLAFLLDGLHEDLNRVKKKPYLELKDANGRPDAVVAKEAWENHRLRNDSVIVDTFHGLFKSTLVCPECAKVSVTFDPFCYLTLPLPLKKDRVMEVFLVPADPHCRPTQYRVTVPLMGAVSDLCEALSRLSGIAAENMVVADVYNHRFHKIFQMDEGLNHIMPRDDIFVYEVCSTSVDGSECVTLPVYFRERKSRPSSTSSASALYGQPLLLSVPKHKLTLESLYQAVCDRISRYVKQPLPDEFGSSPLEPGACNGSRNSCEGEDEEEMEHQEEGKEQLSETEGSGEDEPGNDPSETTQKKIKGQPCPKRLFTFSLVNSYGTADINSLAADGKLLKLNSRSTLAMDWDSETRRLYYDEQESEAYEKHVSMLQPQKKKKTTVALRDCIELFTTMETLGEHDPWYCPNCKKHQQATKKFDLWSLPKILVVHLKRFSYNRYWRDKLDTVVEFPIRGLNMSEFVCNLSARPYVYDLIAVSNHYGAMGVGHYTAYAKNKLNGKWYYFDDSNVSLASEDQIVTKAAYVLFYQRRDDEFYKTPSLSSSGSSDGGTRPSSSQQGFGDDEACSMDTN
Procedure, shortened: as §1

Measured: log2 ratio of Biotin-Ahx-Ub-VS probe labelling

CCCn1nccc1NC(=O)CCl
inactive: USP34 -0.0454 | USP36 -0.015 | USP38 -0.241 | USP39 -0.211 | USP4 -0.159
